# According to PMC4552634, “A New Set of Chemical Starting Points with Plasmodium falciparum Transmission-Blocking Potential for Antimalarial Drug Discovery” (PLoS ONE, 2015):
# About 3,200 (25%) of roughly 13,000 compounds showed an effect of 50% or more. This is one part of the list.
# Test system: P. falciparum stage V gametocytes
# Parameters: BacTiter-Glo ATP luminescence viability of purified stage V gametocytes in 384-well plates, per cent inhibition versus DMSO
# Conditions: 48 h, 5 µM; inhibitor
row,Structure (SMILES),% Inhibition [%]
1,COc1ccc(-c2cccc(NC(=O)c3cccc(Cl)c3)c2)cc1CN1CCC(O)CC1 [TCMDC-132618],87.3
2,Cc1cc(CN2CC[C@H](NC(=O)c3ccc(Cl)c(Cl)c3)C2)ccc1OCCN1CCCC1 [TCMDC-140279],-2.29
3,Cc1cccc2nc(-c3ccc(-c4cccc(NC(=O)COc5ccccc5C(N)=O)c4)s3)[nH]c12 [TCMDC-132133],0.7486
4,NC(N)=NC(=O)Nc1cc(Cl)c(Cl)c(Cl)c1 [TCMDC-137465],-8.846
5,CC1CC(NCCCNc2cc(=O)c3ccccc3[nH]2)c2c(Cl)c(Cl)cc(Cl)c21 (stereo not drawn) [TCMDC-139486],41.94
6,CC(C)(CNCc1ccc(F)c(F)c1)c1nc(-c2ccc(Cl)c(O)c2)c(-c2ccnc(N)n2)[nH]1 [TCMDC-141163],-6.922
7,Cc1ccc(S(=O)(=O)c2nc(S(=O)(=O)c3ccccc3)sc2NCC2CCCO2)cc1 (stereo not drawn) [TCMDC-124749],4.322
8,Cc1onc(-c2c(F)cccc2Cl)c1C(=O)Nc1ccccc1I [TCMDC-125644],-7.209
9,CN(CC(=O)N1CCN(S(=O)(=O)c2cccc(Cl)c2)CC1CN1CCCC1)c1ccc(Cl)c(Cl)c1 (stereo not drawn) [TCMDC-136893],71.55
10,Cc1ccc(-c2ccc3c(c2)C=C(C(=O)NCC2CCN(CC4CCN(C(=O)/C=C/c5ccc(Cl)c(Cl)c5)CC4)CC2)CCC3)cc1 [TCMDC-140646],108.7
11,COc1cccc2[nH]c(NCCCNCc3cc(Br)cc(Br)c3)nc12 [TCMDC-139984],1.75
12,O=[N+]([O-])c1cccc(-c2nc3cc(C4=NC5CCCCC5N4)ccc3[nH]2)c1 (stereo not drawn) [TCMDC-137221],5.96
13,Cc1cccc(OCCCCON2C(N)=NC(N)=NC2(C)C)c1C [TCMDC-131662],9.727
14,CCc1ccc(C2CCN(CCCCNC(=O)c3ccc(NC(=O)c4ccc(Cl)cc4)cc3)CC2)c(OC)c1 [TCMDC-138377],-11.09
15,CCC(=O)c1c(C)n(-c2ncnc3c2nc(C)n3-c2ccc(C)cc2C)c2ccccc12 [TCMDC-136513],51.77
16,CCN(CC)CCN(Cc1ccc(-c2ccc(Br)cc2)cc1)C(=O)Cn1c(CCc2cccc(F)c2F)nc(=O)c2ccccc21 [TCMDC-141305],51.66
17,Cc1noc(-c2ccc(NC[C@@H](C)NC[C@H](O)c3cccc(Cl)c3)cc2)n1 [TCMDC-132027],14.57
18,CCOc1cc(Cl)c(C(C)NC(=O)c2ccccc2)cc1OCC (stereo not drawn) [TCMDC-123744],73.45
19,Oc1ccc(Nc2nc(NCc3ccco3)c3ccccc3n2)cc1 [TCMDC-124015],-74.78
20,O=C(Nc1ccc(Cl)cc1)Nc1cccc(-c2cc(CNCCc3ccccc3)oc2-c2ccncc2)c1 [TCMDC-135557],-5.534
21,CC(C)c1ccc(CN2CCC(CNC(=O)c3cc(-c4ccccc4F)cs3)C2)cc1 (stereo not drawn) [TCMDC-134436],107.7

row,Structure (SMILES),% Inhibition [%]
1,COCCNC(=O)C(CNC(=O)c1ccc2c(c1)OCO2)NC(=O)c1ccc(-c2ccccc2)cc1 (stereo not drawn) [TCMDC-140308],-7.15
2,FC(F)(F)CNc1nc(Nc2ccc3ncccc3c2)nc2[nH]ccc12 [TCMDC-132120],26.12
3,CC(C)CCn1c(Sc2ccc(C#N)c([N+](=O)[O-])c2)nnc1-c1cccc(Cl)c1 [TCMDC-135591],23.85
4,COCCN(C)CCCOc1cc2c(cc1OC)ncn2-c1cc(OCc2ccccc2C(F)(F)F)c(C(N)=O)s1 [TCMDC-135214],33.23
5,Cc1cc2c3c(N)nc(N)nc3ccc2n1C(C)C [TCMDC-137864],-11.65
6,COc1ccc(-c2cccc(NC(=O)c3cccc(C#N)c3)c2)cc1CN(C)CCO [TCMDC-132625],94.55
7,COc1cccc(-c2csc(C(=O)NCC3CCN(Cc4ccc(C(C)C)cc4)C3)c2)c1 (stereo not drawn) [TCMDC-134439],107.3
8,NC(N)=NC(=O)Nc1cc(F)c(Cl)c(Cl)c1 [TCMDC-137462],6.486
9,COc1ccc(NCCCNc2ccnc3ccccc23)cc1 [TCMDC-139253],-97.14
10,CC(C)(C)c1cc(C(=O)Nc2ccc(C(=N)N)cc2)c(O)c(C(C)(C)C)c1 [TCMDC-136316],24.98
11,O=c1[nH]c2ccc3[nH]cccc3c2c1C=Nc1ccc(N2CCN(CCO)CC2)cc1 [TCMDC-138634],-29.23
12,CC[C@H](C)CNC(=O)c1ccnc(-c2ccc(CNC3Cc4ccccc4C3)cc2)c1 [TCMDC-134253],2.834
13,CCC(CC)(Cc1ccccc1)NC(=O)[C@H](CC(C)C)Nc1ccc(C#N)c2ccccc12 [TCMDC-136625],-7.489
14,CCCNCc1ccc(-c2ccc(CN(CCOC)C(=O)CC3CCCC3=O)cc2)nc1 (stereo not drawn) [TCMDC-141532],3.565
15,CN(C)Cc1cccc(CNC(=O)c2sccc2OCc2ccc(Cl)cc2)c1 [TCMDC-133072],41.43
16,CC(C)COc1ccc(Cl)cc1Cc1ccc(-c2nc3c(cnc4ccccc43)[nH]2)o1 [TCMDC-136650],61.46
17,CC(=O)Nc1nc(C)c(-c2csc(Nc3ccc(Cl)cc3)n2)s1 [TCMDC-123995],-35.56
18,O=C(c1ccc(F)c(F)c1)N1CCOC(CCN2CCC(c3ccccc3)CC2)(c2ccc(Cl)c(Cl)c2)C1 (stereo not drawn) [TCMDC-135337],-91.33
19,CCCC(=O)NC(c1ccc(C)cc1)c1ccc2cccnc2c1O (stereo not drawn) [TCMDC-123605],92.74
20,CN(Cc1cc(C(F)(F)F)cc(C(F)(F)F)c1)C(=O)C(Cc1ccc(F)cc1)C1CCCNC1 (stereo not drawn) [TCMDC-138909],92.9
21,COc1ccc(C(=O)CCC(=O)N(Cc2ccc(-c3ccc(CNCCc4ccc(S(C)(=O)=O)cc4)cn3)cc2)Cc2ccc3c(c2)OCO3)cc1F [TCMDC-141514],67.48

row,Structure (SMILES),% Inhibition [%]
1,O=C(Nc1ccccc1Br)N[C@@H]1CCN(c2ccnc3ccccc23)C1 [TCMDC-141572],52.9
2,CC(C)NCc1ccc(-c2cccc(NC(=O)c3cccc(Cl)c3)c2)cc1 [TCMDC-132642],18.79
3,Cc1ccc(C)c(CN2CCC(CNC(=O)c3cc4ccc5cccnc5c4[nH]3)CC2)c1 [TCMDC-125280],17.56
4,COc1ccc(CN2CCCN(Cc3ccc(C(=O)Nc4ccc(Cl)cc4)cc3)CC2)cc1 [TCMDC-136409],0.3374
5,O=C(Cn1c(CCc2cccc(F)c2F)nc(=O)c2cccnc21)N(Cc1ccc(-c2ccc(C(F)(F)F)cc2)cc1)C1CCN(C2CCOCC2)CC1 [TCMDC-136501],53.37
6,COc1ccc(NC(=O)[C@H](CC(C)C)Nc2ccnc(Nc3ccccc3)n2)cc1 [TCMDC-134750],-9.476
7,Cl.OCCNc1nc(Nc2cccc(O)c2)nc2ccccc12 [TCMDC-123747],-37.65
8,Cc1[nH]c(C)c(-c2ccc(CCc3ccc(F)cc3F)cc2)c(=O)c1Br [TCMDC-135461],65.46
9,CC(C)C[C@@H](/C=N/N1CCNC1=O)NC(=O)[C@H](CC(C)C)NC(=O)c1ccc(OCCN2CCOCC2)cc1 [TCMDC-136227],6.84
10,O=C(Nc1cc(C(F)(F)F)ccc1N1CCOCC1)C(Cl)(Cl)Cl [TCMDC-123707],15.78
11,Cc1nn(-c2ccccc2)c2nc(-c3ccccc3)cc(C(=O)N3CCOCC3)c12 [TCMDC-124527],-18.66
12,CN(C)Cc1cc2c(O)c(Cc3ccccc3)ccc2o1 [TCMDC-124091],7.975
13,Cc1cccc2[nH]c(-c3cccc(-c4cccc(NC(=O)Cc5cnc[nH]5)c4)c3)nc12 [TCMDC-136950],-8.646
14,COc1ccc(CN2CCCN(Cc3cccc(NC(=O)c4ccc5ccccc5c4)c3)CC2)cc1 [TCMDC-141853],-65.02
15,CCCCCCCC1=NN2C(=N)C(=Cc3cc(Br)c(OCc4ccc(F)cc4)c(OCC)c3)C(=O)N=C2S1 [TCMDC-124035],8.522
16,CCSc1ccccc1COc1c(C)nc(N)nc1N [TCMDC-131359],18.44
17,CC(C)(C)c1ccc(NC(=O)c2ccc(CN3CCCN(Cc4cccc(C#N)c4)CC3)cc2)cc1 [TCMDC-136430],8.252
18,CC(C)c1ccc(NC(=O)c2cccc(CN3CCCN(Cc4cccc(O)c4)CC3)c2)cc1 [TCMDC-135976],-1.635
19,Cc1csc(-c2ncc(OC[C@@H](N)Cc3ccccc3)cc2-c2ccc3n[nH]c(C)c3c2)c1 [TCMDC-136087],-8.857
20,O=C(/C=C/c1ccc(Cl)cc1)NCCCCCN1CCC(C(=O)Nc2cccc(Cl)c2)CC1 [TCMDC-136119],-9.305
21,COc1ccc(OC)c(-c2ccc(=O)n(CC(=O)Nc3cccc4ccccc34)n2)c1 [TCMDC-125146],85.63
